B1: Caulobacter ParB omega fusion; a variant is named by its letters at X, in order, B8GW30 (parent)
chain: MESVVVGEPGMSEGRRGLGRGLSALLGEVDAAPAQAPGEQLGGSREAPIEILQRNPDQPRRTFREEDLEDLSNSIREKGVLQPILVRPSPDTAGEYQIVAGERAWRAAQRAGLKTVPIMVRELDDLAVLEIGIIENVQRADLNVLEEALSYKVLMEKFERTQENIAQTIGKSXSHVANXMRLLXLPDEVQSYLVSGELTAXHARAIAAAADPVALAKQIIEGGLSVRETEALARKAPNLSAGKSKGGRPPRVKDTDTQALESDLSSVLGLDVSIDHRGSTGTLTITYATLEQLDDLCNRLTRGI

In all, about 81,000 sequences were measured (“one-hybrid fitness for binding parS DNA”: median about -0.17, highest 2% from about 0.51 on). For the sample, the highest values were picked, then their nearest neighbours and some sequences at random.

Variants of B1 are the subject of this experiment. As to the kind of experiment: one-hybrid fitness for binding parS DNA (scaled: cognate 1, non-cognate 0); higher = stronger binding. As to conditions: with parS DNA site. A digest of the protocol:
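The reporter was HIS3, with the binding site 19 bp from the promoter, in E. coli USO used for bacterial one-hybrid selection of Caulobacter ParB libraries with four specificity codons randomised. Growth was on M9 lacking histidine, with 0.1 mM IPTG and 5 mM 3-AT, for 48 hours at 37°C. Illumina sequencing covered plasmids before and after selection; three replicate libraries were pooled and variants with under 10 reads dropped. A fitness score is the log change in variant-to-wild-type read ratio, rescaled to the cognate and non-cognate references.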
Consider VNRI, for which the “one-hybrid fitness for binding parS DNA” value was not above 0.2.

On to QPAD, for which the “one-hybrid fitness for binding parS DNA” value was not above 0.2.

As to QAKR, the “one-hybrid fitness for binding parS DNA” value was not above 0.2.

On to PSVL, for which the “one-hybrid fitness for binding parS DNA” value was not above 0.2.

Turning to PTYM, the “one-hybrid fitness for binding parS DNA” value was not above 0.2.

As for RALT, the “one-hybrid fitness for binding parS DNA” value worked out at 0.888.

As for RADT, the “one-hybrid fitness for binding parS DNA” value was found to be 0.732.

Consider RADR, for which the “one-hybrid fitness for binding parS DNA” value is not above 0.2.

As for RAWT, the “one-hybrid fitness for binding parS DNA” value turned out to be 0.809.

With RALQ, the “one-hybrid fitness for binding parS DNA” value is not above 0.2.

For the variant RALK, the “one-hybrid fitness for binding parS DNA” value was not above 0.2.

As to RADK, the “one-hybrid fitness for binding parS DNA” value was not above 0.2.

Regarding RAWN, the “one-hybrid fitness for binding parS DNA” value is 0.384.

For RAWH, the “one-hybrid fitness for binding parS DNA” value stood at 0.223.

MCRN: the “one-hybrid fitness for binding parS DNA” value was not above 0.2.

Turning to QVLP, the “one-hybrid fitness for binding parS DNA” value is not above 0.2.

Take NHYR: the “one-hybrid fitness for binding parS DNA” value is not above 0.2.

For EVTS, the “one-hybrid fitness for binding parS DNA” value is not above 0.2.

On to GHDR, for which the “one-hybrid fitness for binding parS DNA” value is not above 0.2.

As to HVTM, the “one-hybrid fitness for binding parS DNA” value was not above 0.2.

As to PTLD, the “one-hybrid fitness for binding parS DNA” value is not above 0.2.

As for TYDN, the “one-hybrid fitness for binding parS DNA” value was not above 0.2.

As for AAAL, the “one-hybrid fitness for binding parS DNA” value is not above 0.2.

Consider LNIY, for which the “one-hybrid fitness for binding parS DNA” value is not above 0.2.

For RLMD, the “one-hybrid fitness for binding parS DNA” value is not above 0.2.

Consider RIMP, for which the “one-hybrid fitness for binding parS DNA” value is not above 0.2.

Regarding RMML, the “one-hybrid fitness for binding parS DNA” value is not above 0.2.

Consider RLMN, for which the “one-hybrid fitness for binding parS DNA” value turned out to be 0.459.

Take RPMS: the “one-hybrid fitness for binding parS DNA” value was not above 0.2.

As for RIMS, the “one-hybrid fitness for binding parS DNA” value amounted to 1.04.

In the case of RCMP, the “one-hybrid fitness for binding parS DNA” value came out at 0.232.

With RCMS, the “one-hybrid fitness for binding parS DNA” value turned out to be 1.01.

RMMS: the “one-hybrid fitness for binding parS DNA” value turned out to be 1.03.

As to RLMS, the “one-hybrid fitness for binding parS DNA” value is 1.04.

Take RMMD: the “one-hybrid fitness for binding parS DNA” value was not above 0.2.

As for RIMH, the “one-hybrid fitness for binding parS DNA” value was found to be 0.264.

For the variant THDG, the “one-hybrid fitness for binding parS DNA” value is not above 0.2.

For the variant EQQR, the “one-hybrid fitness for binding parS DNA” value is not above 0.2.

Turning to MVPW, the “one-hybrid fitness for binding parS DNA” value was not above 0.2.

With ASII, the “one-hybrid fitness for binding parS DNA” value is not above 0.2.

Turning to PLHG, the “one-hybrid fitness for binding parS DNA” value is not above 0.2.

As for GYPH, the “one-hybrid fitness for binding parS DNA” value was not above 0.2.

With CVTM, the “one-hybrid fitness for binding parS DNA” value was not above 0.2.

For the variant RHMH, the “one-hybrid fitness for binding parS DNA” value was not above 0.2.

With RSMH, the “one-hybrid fitness for binding parS DNA” value turned out to be 0.245.

RKMD: the “one-hybrid fitness for binding parS DNA” value is not above 0.2.

For the variant RKMS, the “one-hybrid fitness for binding parS DNA” value was 0.876.

RRMN: the “one-hybrid fitness for binding parS DNA” value worked out at 0.4.

For the variant RHMD, the “one-hybrid fitness for binding parS DNA” value is not above 0.2.

With RSMS, the “one-hybrid fitness for binding parS DNA” value was determined as 0.994.

For RRMP, the “one-hybrid fitness for binding parS DNA” value is not above 0.2.

For RKMN, the “one-hybrid fitness for binding parS DNA” value worked out at 0.372.

With RRMS, the “one-hybrid fitness for binding parS DNA” value stood at 0.704.

In the case of RHMS, the “one-hybrid fitness for binding parS DNA” value turned out to be 0.966.

Consider RSMN, for which the “one-hybrid fitness for binding parS DNA” value turned out to be 0.402.

PLPS: the “one-hybrid fitness for binding parS DNA” value was not above 0.2.

For the variant QYNK, the “one-hybrid fitness for binding parS DNA” value was not above 0.2.

As for EHAS, the “one-hybrid fitness for binding parS DNA” value was not above 0.2.

With VMVC, the “one-hybrid fitness for binding parS DNA” value was not above 0.2.

As to RHYV, the “one-hybrid fitness for binding parS DNA” value was not above 0.2.

On to SIFD, for which the “one-hybrid fitness for binding parS DNA” value is not above 0.2.

As for LPVS, the “one-hybrid fitness for binding parS DNA” value is not above 0.2.

With RAMH, the “one-hybrid fitness for binding parS DNA” value is not above 0.2.

On to RFMH, for which the “one-hybrid fitness for binding parS DNA” value was not above 0.2.

Turning to RAMD, the “one-hybrid fitness for binding parS DNA” value was not above 0.2.

With RAMS, the “one-hybrid fitness for binding parS DNA” value was found to be 1.02.

As to RFMP, the “one-hybrid fitness for binding parS DNA” value was not above 0.2.

As for RFMS, the “one-hybrid fitness for binding parS DNA” value amounted to 0.983.

Consider RTMS, for which the “one-hybrid fitness for binding parS DNA” value came to 0.981.

On to RTMD, for which the “one-hybrid fitness for binding parS DNA” value was not above 0.2.

For RTMH, the “one-hybrid fitness for binding parS DNA” value was not above 0.2.

Regarding TRVI, the “one-hybrid fitness for binding parS DNA” value was not above 0.2.

For the variant NMKR, the “one-hybrid fitness for binding parS DNA” value was not above 0.2.

As to LWSA, the “one-hybrid fitness for binding parS DNA” value is not above 0.2.

For HELA, the “one-hybrid fitness for binding parS DNA” value was not above 0.2.

Turning to TPTY, the “one-hybrid fitness for binding parS DNA” value was not above 0.2.

Turning to TLRR, the “one-hybrid fitness for binding parS DNA” value was not above 0.2.

With RTKA, the “one-hybrid fitness for binding parS DNA” value was found to be 0.808.

For RTVA, the “one-hybrid fitness for binding parS DNA” value stood at 0.566.

For DTKA, the “one-hybrid fitness for binding parS DNA” value was not above 0.2.

On to NTKA, for which the “one-hybrid fitness for binding parS DNA” value is not above 0.2.

On to NTVA, for which the “one-hybrid fitness for binding parS DNA” value was not above 0.2.

Consider WIMN, for which the “one-hybrid fitness for binding parS DNA” value was not above 0.2.

For the variant RIYI, the “one-hybrid fitness for binding parS DNA” value was not above 0.2.

Regarding TADM, the “one-hybrid fitness for binding parS DNA” value is not above 0.2.

QLFQ: the “one-hybrid fitness for binding parS DNA” value is not above 0.2.

As for KDMG, the “one-hybrid fitness for binding parS DNA” value is not above 0.2.

As for RKAH, the “one-hybrid fitness for binding parS DNA” value is not above 0.2.

Turning to RKFK, the “one-hybrid fitness for binding parS DNA” value was not above 0.2.

As for RKAG, the “one-hybrid fitness for binding parS DNA” value worked out at 0.959.

For the variant RKAN, the “one-hybrid fitness for binding parS DNA” value is 0.343.

Take RKFG: the “one-hybrid fitness for binding parS DNA” value was found to be 0.946.

For RKFQ, the “one-hybrid fitness for binding parS DNA” value was not above 0.2.

Consider VRYQ, for which the “one-hybrid fitness for binding parS DNA” value is not above 0.2.

Regarding SMCS, the “one-hybrid fitness for binding parS DNA” value is not above 0.2.

Take TFRT: the “one-hybrid fitness for binding parS DNA” value was not above 0.2.

GREF: the “one-hybrid fitness for binding parS DNA” value is not above 0.2.

For the variant GPDK, the “one-hybrid fitness for binding parS DNA” value was not above 0.2.

Take TATR: the “one-hybrid fitness for binding parS DNA” value was not above 0.2.

Turning to RFAG, the “one-hybrid fitness for binding parS DNA” value is 0.941.

Take NFFG: the “one-hybrid fitness for binding parS DNA” value was not above 0.2.

Consider RFFG, for which the “one-hybrid fitness for binding parS DNA” value was determined as 0.776.

For NFAG, the “one-hybrid fitness for binding parS DNA” value is not above 0.2.

KFFG: the “one-hybrid fitness for binding parS DNA” value is not above 0.2.

Consider DFAG, for which the “one-hybrid fitness for binding parS DNA” value was not above 0.2.

As to SCLF, the “one-hybrid fitness for binding parS DNA” value is not above 0.2.

Turning to FALR, the “one-hybrid fitness for binding parS DNA” value is not above 0.2.

Take IHMV: the “one-hybrid fitness for binding parS DNA” value was not above 0.2.

Turning to LILG, the “one-hybrid fitness for binding parS DNA” value is not above 0.2.

Turning to TTYT, the “one-hybrid fitness for binding parS DNA” value was not above 0.2.

In the case of KWSC, the “one-hybrid fitness for binding parS DNA” value is not above 0.2.

Consider LCWL, for which the “one-hybrid fitness for binding parS DNA” value is not above 0.2.

With RPLC, the “one-hybrid fitness for binding parS DNA” value is not above 0.2.

In the case of RSLK, the “one-hybrid fitness for binding parS DNA” value is not above 0.2.

As to RCLC, the “one-hybrid fitness for binding parS DNA” value is 1.02.

RDLC: the “one-hybrid fitness for binding parS DNA” value is not above 0.2.

On to RSLC, for which the “one-hybrid fitness for binding parS DNA” value was 0.939.

Take RELC: the “one-hybrid fitness for binding parS DNA” value was not above 0.2.

Take QCAL: the “one-hybrid fitness for binding parS DNA” value is not above 0.2.

RIIL: the “one-hybrid fitness for binding parS DNA” value is not above 0.2.

With MQLE, the “one-hybrid fitness for binding parS DNA” value is not above 0.2.

For WYDG, the “one-hybrid fitness for binding parS DNA” value is not above 0.2.

For REFC, the “one-hybrid fitness for binding parS DNA” value was not above 0.2.

Consider RCFC, for which the “one-hybrid fitness for binding parS DNA” value is 1.03.

Take RSFC: the “one-hybrid fitness for binding parS DNA” value stood at 0.892.

For RPFC, the “one-hybrid fitness for binding parS DNA” value is not above 0.2.

RSFM: the “one-hybrid fitness for binding parS DNA” value came to 0.292.

Regarding RDFC, the “one-hybrid fitness for binding parS DNA” value was not above 0.2.

Turning to DKNG, the “one-hybrid fitness for binding parS DNA” value was not above 0.2.

Regarding YTIY, the “one-hybrid fitness for binding parS DNA” value is not above 0.2.

On to SSYC, for which the “one-hybrid fitness for binding parS DNA” value was not above 0.2.

On to RIVH, for which the “one-hybrid fitness for binding parS DNA” value is not above 0.2.

RIKM: the “one-hybrid fitness for binding parS DNA” value amounted to 0.325.

RIVT: the “one-hybrid fitness for binding parS DNA” value was determined as 0.788.

Regarding RIVN, the “one-hybrid fitness for binding parS DNA” value was found to be 0.407.

As for RIKF, the “one-hybrid fitness for binding parS DNA” value stood at 0.303.

As to RIKT, the “one-hybrid fitness for binding parS DNA” value is 0.772.

For RAAR, the “one-hybrid fitness for binding parS DNA” value was not above 0.2.

As to RAAC, the “one-hybrid fitness for binding parS DNA” value was 0.98.

On to RAAY, for which the “one-hybrid fitness for binding parS DNA” value amounted to 0.478.

With RAFF, the “one-hybrid fitness for binding parS DNA” value was found to be 0.249.

On to RAFM, for which the “one-hybrid fitness for binding parS DNA” value came to 0.331.

Take RAFC: the “one-hybrid fitness for binding parS DNA” value is 0.925.

For SIFS, the “one-hybrid fitness for binding parS DNA” value is not above 0.2.

Consider QSTM, for which the “one-hybrid fitness for binding parS DNA” value is not above 0.2.

With HPTI, the “one-hybrid fitness for binding parS DNA” value is not above 0.2.

Consider RPPA, for which the “one-hybrid fitness for binding parS DNA” value is not above 0.2.

On to NRIA, for which the “one-hybrid fitness for binding parS DNA” value was not above 0.2.

Turning to RRIA, the “one-hybrid fitness for binding parS DNA” value came to 0.828.

With RCPA, the “one-hybrid fitness for binding parS DNA” value is 0.432.

As to RRPA, the “one-hybrid fitness for binding parS DNA” value turned out to be 0.574.

On to NRNI, for which the “one-hybrid fitness for binding parS DNA” value is not above 0.2.

For YNMN, the “one-hybrid fitness for binding parS DNA” value was not above 0.2.

The values above are taken from a collection of fitness landscapes (doi:10.1016/j.celrep.2020.107928).
